Screening data from PubChem BioAssay.
TAR Tat displ: TAR RNA-Tat peptide displacers, HIV-1, primary screen, biochemical, FRET, FAM/TAMRA-labeled Tat; HIV-1 TAR RNA, Tat peptide displacement FRET; stronger effect = higher value; 100,000 tested, 0.6% active; z-score (concentration not given with the values); AID 1259389, 2018; active = z-score of 3 or more in at least 2 runs
CDC25B CDK2 inh: primary biochemical HTRF screen for blockers of M-phase inducer phosphatase 2 binding to CDK2/cyclin A. 94,000 tested, 0.72% active. HTRF CDC25B-CDK2/CyclinA binding, anti-His/anti-Flag; stronger effect = higher value. z-score (test concentration not listed). AID 1259370, 2018; in the data active = z-score above about 3.2
Each line names hits and unclear results; the compound was inactive in the other large screens. A selection: hits, their analogues and other compounds. The true share with any hit is near 0.93%.

COc1ccc(Cl)cc1NC(=O)Nc1cn(C)c(=O)c2ccccc12	none (no result: CDC25B CDK2 inh)
c1cc2c(c(Nc3c4c(nc5ncnn35)CCC4)c1)CCCC2	none (no result: CDC25B CDK2 inh)
O=C(NCc1ccco1)C1CCN(c2ccc(F)cc2)C1=O (stereo unspecified)	none (no result: CDC25B CDK2 inh)
COc1ccc(Cl)cc1S(=O)(=O)Nc1ccc2c(c1)COC2=O	none
CCOc1ccc(-n2ccnc2SCC(=O)Nc2nnc(SCC)s2)cc1	none (no result: TAR Tat displ)
CC1(C(=O)NC2CCCCC2)Cn2c(ccc2-c2ccco2)C(=O)N1Cc1ccco1 (stereo unspecified)	none (no result: CDC25B CDK2 inh)
COc1ccc(NC(=O)C2Nc3ccccc3S(=O)(=O)N2)cc1OC (stereo unspecified)	none (no result: CDC25B CDK2 inh)
CCN1CCN(CCNC(=O)C2CCCN(c3nn4c(=O)cc(C)nc4s3)C2)CC1 (stereo unspecified)	none
Cc1ccc2c(c1)-c1cc(C)nn1C(c1cc(C)ccc1O)N2 (stereo unspecified)	none
CCN(CC)S(=O)(=O)c1ccc2c(c1)c(=O)c(C(=O)NC1CCC(C)CC1)cn2C (stereo unspecified)	none (no result: TAR Tat displ)
O=C(O)Cn1ncc2c1-c1ccoc1CC2	CDC25B CDK2 inh 11
CCCCC(=O)Nc1ccc2nc(NS(C)(=O)=O)sc2c1	none (no result: CDC25B CDK2 inh)
CCCCn1c(=O)c2c(nc3n2CCN3c2ccc(C)cc2)n(C)c1=O	none (no result: CDC25B CDK2 inh)
O=C(O)CN1C(=O)/C(=C\c2ccc(-c3cccc4c3C(=O)c3ccccc3C4=O)o2)SC1=S	CDC25B CDK2 inh 10 (no result: TAR Tat displ)
COc1ccc(NC(=O)C2=Cc3cc(Br)ccc3OC=C2)cc1	none
Cc1ccc2nc(Nc3nc4c(c(=O)[nH]3)CCCC4)nc(C)c2c1	none
O=C(NCCO)c1ccc2nc3c4ccccc4c4ccccc4c3nc2c1	CDC25B CDK2 inh 8.2 (no result: TAR Tat displ)
CSc1nnc(S/C(C(C)=O)=C(/C)O)s1	CDC25B CDK2 inh 16 (no result: TAR Tat displ)
O=C(Nc1ccc2c(c1)oc1ccccc12)NC1CCCCC1	none (no result: TAR Tat displ)
COc1cc(C2CC(=O)N3CN(c4ccc(Cl)cc4)CSC3=C2C#N)ccc1O (stereo unspecified)	TAR Tat displ 25, CDC25B CDK2 inh 4.2
O=C(c1ccc(F)cc1)c1oc2ccccc2c1NC(=O)c1nn(-c2ccc(F)cc2)ccc1=O	none
Cc1ccc2nc(NC3=NCN(CCN4CCOCC4)CN3)nc(C)c2c1	none
CSc1nnc(NC(=O)c2cc(=O)c3cc(C)ccc3o2)s1	none
C=CCN1/C(=C/c2cccc[n+]2C)Sc2ccccc21	TAR Tat displ 6.7
CCN(CC)S(=O)(=O)c1ccc2c(c1)c(=O)c(C(=O)NC1CCCCCC1)cn2C	none (no result: TAR Tat displ)
Cc1occc1-c1nnc2sc(/C=C/c3ccccc3Cl)nn12	TAR Tat displ 7.7
CC(C)(C)n1cnc2cc(NCc3ccco3)ccc21	none
CN(C)c1ccc(C(=O)NCCCCCC(=O)NO)cc1	TAR Tat displ 10 (no result: CDC25B CDK2 inh)
CC1Cc2ccccc2N1S(=O)(=O)c1nnc(NC(=O)c2cccs2)s1 (stereo unspecified)	none
Cc1cc(C)n2c(SCc3ccc(C(=O)c4ccccc4)cc3)nnc2n1	CDC25B CDK2 inh 8.33
COc1cc(C2CC(=O)N3CN(c4ccc(C)c(C)c4)CSC3=C2C#N)ccc1O (stereo unspecified)	none
Cc1nn(CC(=O)NCCCN2CCc3ccccc3C2)c(=O)c2cc3sccc3n12	none
Cc1cccc(Nc2nc3ccccc3nc2NS(=O)(=O)c2ccccc2)c1	none (no result: TAR Tat displ)
CC(=O)Nc1ccc(/C=N/NC(=O)c2ccccc2[N+](=O)[O-])cc1	none (no result: TAR Tat displ)
CCOC(=O)c1cnn(-c2ccccc2)c1NC(=O)CSc1nc2ccccc2s1	CDC25B CDK2 inh 19 (no result: TAR Tat displ)
C=CCn1c(SCC(=O)N2CCCc3ccccc32)nnc1-c1cc2ccccc2o1	none (no result: CDC25B CDK2 inh)
O=S(=O)(c1cccc(F)c1)N1CCN(Cc2ccc3c(c2)OCO3)CC1	none (no result: TAR Tat displ)
Cc1ccc(-n2cc3c(c2-c2ccc(Br)cc2)c(=O)n(C)c(=O)n3C)cc1	none
CSc1nnc(SCC(=O)N2CCC(C(F)(F)F)CC2)s1	none (no result: TAR Tat displ)
Cc1ccc(CNC(=O)Cn2ncn3c(c(-n4cccc4)c4c5c(sc43)CCCC5)c2=O)cc1	TAR Tat displ 11.7
CN(C(=O)NCc1noc2ccccc12)c1ccc(F)cc1	none (no result: CDC25B CDK2 inh)
CC(C)CC(=O)N1c2ccccc2NC2=C(C(=O)CC(C)(C)C2)C1c1c[nH]c2ccccc12 (stereo unspecified)	none (no result: TAR Tat displ)
Oc1ccc(Br)cc1CNc1cccc(C(F)(F)F)c1	none (no result: TAR Tat displ)
OCC1O[C@H]([S-])[C@@H](O)C(O)[C@@H]1O.[Au+] (stereo partly specified)	CDC25B CDK2 inh 19 (no result: TAR Tat displ)
COc1ccc(OC)c(C2CC(c3ccc(F)cc3)Nc3nnnn32)c1 (stereo unspecified)	none (no result: CDC25B CDK2 inh)
Cc1ccc(-c2nn3c(C)nnc3s2)cc1	none
O=C1c2ccccc2-c2onc3c(N4CCOCC4)cc(N4CCOCC4)c1c23	none
COC(=O)c1cc(NC(=O)c2ccc3ccccc3c2)cc(C(=O)OC)c1	none (no result: TAR Tat displ)
C=CCNC(=O)Nc1ccc2snnc2c1	CDC25B CDK2 inh 10.3
COc1cccc(OC)c1C(=O)NN	none (no result: TAR Tat displ)
CCN(CC)c1ccc(NS(=O)(=O)c2cc3[nH]c4c(c3cc2C)C(=O)CCC4)c(C)c1	none (no result: CDC25B CDK2 inh)
O=C(O)CCSc1cccc2cccc(C(=O)O)c12	CDC25B CDK2 inh 10.9 (no result: TAR Tat displ)
COc1ccc(N2CSC3=C(C#N)C(c4ccc(O)c(OC)c4)CC(=O)N3C2)cc1 (stereo unspecified)	CDC25B CDK2 inh 4
CCn1c(=O)/c(=C2\Sc3ccccc3N2C)s/c1=C\c1cccc[n+]1C	none (no result: CDC25B CDK2 inh)
N#CC1=C2SCN(c3ccc(Br)cc3)CN2C(=O)CC1c1cccc(F)c1 (stereo unspecified)	CDC25B CDK2 inh 6.61
C=CC[n+]1ccc(/C=C2\Sc3ccccc3N2C)cc1	none
O=C(NCC1CCCO1)C(=O)Nc1ccc2nc3n(c(=O)c2c1)CCCCC3 (stereo unspecified)	none
CNC(=S)Nc1ccc(F)cc1	none (no result: TAR Tat displ)
CNc1nc2[nH]c(=O)cc(O)c2s1	none
Nc1n[nH]c2cc(=O)[nH]c(O)c12	none (no result: TAR Tat displ)
COc1cc2nc(Nc3ccc(C)c(C)c3)nc(N)c2cc1OC	CDC25B CDK2 inh 9.3
CCOC(=O)c1nn(-c2ccc(Cl)cc2)c(=O)c2c(N)scc12	CDC25B CDK2 inh 18
CCCCn1cc(S(=O)(=O)c2ccccc2)c(=O)c2cc(OC)c(OC)cc21	none
O=C1Nc2ccc(S(=O)(=O)Nc3ccc4oc5c(c4c3)CCCC5)c3cccc1c23	TAR Tat displ 6.3
COc1cccc(C2CC(=O)N3CN(Cc4ccco4)CSC3=C2C#N)c1 (stereo unspecified)	CDC25B CDK2 inh 15
OCCNC(=S)Nc1ccc2nc3c4ccccc4c4ccccc4c3nc2c1	CDC25B CDK2 inh 21 (no result: TAR Tat displ)
O=C(O)c1cc(Nc2nc(-c3cccnc3)cs2)ccc1O	TAR Tat displ 4.39
O=C(O)Cn1ncn2c(c(-n3cccc3)c3c4c(sc32)CCCC4)c1=O	none
Cc1ccc(-c2nnn3c2nc(NCc2ccco2)c2ccccc23)cc1	none
CCC(C)N(CCNc1ncnc2onc(C)c12)Cc1ccco1 (stereo unspecified)	none (no result: CDC25B CDK2 inh)
O=C(NNc1cc(C(F)(F)F)nc2ccccc12)Nc1ccccc1	none (no result: TAR Tat displ)
Cc1ccc(Cn2c3ccccc3c3nnc(NCC4CCCO4)nc32)cc1 (stereo unspecified)	none
Cc1cc2n(n1)CCCN2C(=O)CCC(=O)NCCCOC(C)C	TAR Tat displ 4.3 (no result: CDC25B CDK2 inh)
CCSc1ncc2c(=O)n(CC(=O)NCc3ccc4c(c3)OCO4)cnc2n1	TAR Tat displ 13 (no result: CDC25B CDK2 inh)
